Shown are actives, neighbours in structure and some others; about 19% of the full set was active somewhere.
SARS PLP yeast – SARS-CoV PLP inhibition in yeast | S. cerevisiae expressing SARS-CoV PLpro, growth rescue | Potency, µM (series often up to 32.9 µM), for inactives: at the highest dose activity, positive = growth rescue, most hits filed as activators | hit rate 0.19% among 330,000 | AID 485353; calls by dose curve; further: potency means the concentration at half of the fitted maximal effect; 0% is about no effect; nearly all actives have a fitted effect of over 55% in size
Cycloheximide cs – counter-screen hit for Shiga toxin inhibitors, cycloheximide; max response, %; cell reporter, cycloheximide protein synthesis inhibition counterscreen; hit rate 12% among 300,000; in the data active means max response mostly above about 13%, no sharp cut-off; inactive means mostly below about 14%; further: read at 38.3 µM for the half of the compounds with a filed dose; 0% is about no effect
Shiga toxin inh – Shiga toxin inhibition; hit rate 9.2% among 290,000; Vero cells, Shiga toxin protein synthesis inhibition reporter; inhibition, % at 38.7 µM; in the data active means inhibition mostly above about 28%, no sharp cut-off; inactive means mostly below about 43%; further: 0% is about no effect
AMA1 RON2 block – inhibitors of Plasmodium falciparum AMA1-RON2 interaction; AlphaScreen AMA1-biotinylated RON2 peptide binding; hit rate 0.2% among 360,000; Potency, µM (doses to about 58.2 µM), inactives show at the highest dose activity change, negative = inhibition, most hits filed as inhibitors;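 further: potency means the concentration at half of the fitted maximal effect; 0% = vehicle wells and -100% = peptide control; nearly all actives have a fitted effect of over 45% in size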
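AMA1 (3D7) with his tag at 25 nM final met compounds first, then biotinylated RON2 peptide at 25 nM; detection used donor plus acceptor beads, 10 µg/mL apiece, read by AlphaScreen after 30 min at room temperature.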
Pf growth 96h – P. falciparum growth inhibition at 96 hours | AID 504834 | Potency, µM (titrated, usually from 28.7 µM), inactives show at the highest dose activity change, negative = inhibition, hits mostly inhibitors | hit rate 6.9% among 320,000 | P. falciparum luciferase reporter growth, 96 h; further: potency means the concentration at half of the fitted maximal effect; on the % scale 0 is the no-effect control and ±100 the full control effect
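Parasite growth measured via integrated firefly luciferase reporter in P. falciparum. Infected erythrocytes at 2% hematocrit, 0.05% parasitemia final were treated 96 hours at 37 C under 5% CO2, and luminescence was read.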
Pf growth 48h – inhibits P. falciparum growth in the first generation, 48 h | P. falciparum luciferase growth in erythrocytes, 48 h | Potency, µM (highest dose often 28.7 µM), for the others: at the highest dose activity change, negative = inhibition, actives largely listed as inhibitors | hit rate 5.9% among 310,000 | AID 504832; further: potency means the concentration at half of the fitted maximal effect; on the % scale 0 is the no-effect control and ±100 the full control effect
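Compounds are pin-transferred into medium, infected erythrocytes (2% hematocrit, 0.1% parasitemia final) are added, and plates sit one parasite generation at 37 C in 5% CO2. Detection reagent is then added and luminescence measured.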
An asterisk follows results filed as active; i = inactive; ? = inconclusive; nt = no result given. Unless noted, the call rests on the fitted dose curve; in most records, active means well fitted curve in the direction sought with a large enough effect; inconclusive means small, poorly fitted or top-dose-only effect, or another doubt; inactive means no such curve, though single readings can be large; an effect the other way counts as inactive or inconclusive.

SMILES	SARS PLP yeast	Cycloheximide cs	Shiga toxin inh	AMA1 RON2 block	Pf growth 96h	Pf growth 48h
Cc1ccc(C(=O)N2CCN(c3cc(=O)[nH]nc3-c3ccccc3)CC2)cc1	-5%	1	13	21%	12µM*	?
CCc1ccc(-c2cc(C(=O)N3N=C(C(F)F)CC3(O)C(F)F)c3ccccc3n2)cc1 (stereo not given)	-33%	28*	89*	62%	?	?
O=C(CN(c1ccccc1)S(=O)(=O)c1ccccc1)Nc1ccc(F)cc1	1%	-1	-6	12%	-6%	-27%
NC(=S)N=Nc1c(O)cc(O)c2[nH]c(=O)ccc12	nt	nt	nt	-13%	nt	nt
S=C(NCCc1ccccn1)Nc1cccc(Cl)c1	20%	10	18	7%	27%	5%
CC(C)OCCCNC1=C(Cl)C(=O)c2ccccc2C1=O	0%	49*	66*	20µM*	4.1µM*	2.9µM*
CCNc1nc(NC(C)C)nc(NC(C)(C)C)n1	-1%	9	3	-5%	?	3.3µM*
COc1ccc(-c2ccc(C(=O)NCc3cccs3)c3occc23)c(C)c1	nt	nt	nt	10%	nt	nt
COc1ccc(-c2nc3ccccc3nc2-c2ccccc2)cc1OC	-11%	-1	-4	-1%	?	?
O=C(Cc1cccc2ccccc12)Nc1cccnc1	4%	4	-12	-12%	7%	20%
Cc1ccc(S(=O)(=O)N2CCN(CC(=O)NC(=O)NCc3ccccc3)CC2)cc1C	8%	5	16	14%	?	nt
O=C(/C=C/c1ccccc1)NNC(=O)c1cccs1	2%	23*	38	79%	11%	59%
C=CCC[C@H](Cc1ccc(F)cc1)C(=O)OC[C@H](C)NC(=O)[C@@H](CC=C)CC(=O)N[C@H](CO)Cc1ccccc1	4%	nt	nt	-2%	nt	nt
O=C(CN1C(=O)CC(c2ccccc2)Sc2ccccc21)NCC1CCCO1 (stereo not given)	-1%	9	14	12%	8%	0%
Cc1ccc(CNc2ccc3c(c2)ncn3C)cc1	-7%	46*	81*	-7%	-7%	78%
O=C(CSc1nnc(-c2ccc(F)cc2)o1)Nc1ccc(S(=O)(=O)N2CCCCCC2)cc1	-4%	-5	-19	-5%	-13%	9.3µM*
COc1cc(SC)ccc1C(=O)N1CC(C)OC(C)C1 (stereo not given)	0%	-1	12	3%	-3%	1.7µM*
NC(=O)c1cn(C2OC(CO)C(O)C2O)c2ncnc(N)c12 (stereo not given)	0%	-5	-17	20%	0.12µM*	0.1µM*
CCN(CC)CCc1nc(-c2ccccc2)no1	nt	nt	nt	30%	35%	5%
CC(=O)C1=C(c2ccccc2)NC(=O)NC1c1ccccc1OCC(=O)NCc1ccccc1 (stereo not given)	1%	14	-6	-2%	?	nt
COc1cccc(NC(=O)CN(C)C(=O)Cc2cccc3ccccc23)c1	-4%	nt	nt	-4%	-20%	?
COc1ccc2c(C)cc3n[nH]c(=S)n3c2c1	-2%	4	14	75%	56%	5%
COc1ccccc1NS(=O)(=O)c1cccc(C(=O)NCC2(N3CCCCC3)CCCCC2)c1	nt	nt	nt	-13%	nt	nt
Fc1ccccc1/C=N/Nc1ncnc2ccccc12	4%	41*	52	37%	138%	i
COc1ccccc1C1c2[nH]c3ccccc3c2C[C@H]2C(=O)N(C3CCN(Cc4ccccc4)CC3)CC(=O)N12 (stereo not given in full)	2%	-3	-7	-22%	1.5µM*	1.9µM*
SMILES	SARS PLP yeast	Cycloheximide cs	Shiga toxin inh	AMA1 RON2 block	Pf growth 96h	Pf growth 48h
COc1ccc2cc(CN(Cc3cccs3)Cc3nnnn3Cc3ccccc3)c(=O)[nH]c2c1	-7%	-1	-4	-13%	?	9.3µM*
OC(CN(c1ccccc1)c1ccccc1)Cn1cnc2ccccc21 (stereo not given)	-9%	-3	30	-5%	i	12µM*
O=C(c1cccs1)[C@@H]1[C@@H]2C(=O)N(Cc3ccc4c(c3)OCO4)C(=O)[C@@H]2C2c3ccccc3C=CN21 (stereo not given in full)	-6%	-3	-30	nt	10µM*	?
COc1c(O)ccc(/C=N/NC(=O)c2ccc3c(c2)OCCO3)c1[N+](=O)[O-]	1%	21*	52*	9%	147%	198%
Cc1cccc(N2CCN(C(=O)c3cc(S(=O)(=O)N4CCCC4)cn3C)CC2)c1C	-3%	-1	-5	0%	?	9.3µM*
COc1ccccc1C(=O)NN=C1CCN(Cc2ccccc2)CC1	-7%	1	39	17%	-7%	-3%
COc1ccc(CNC(=O)C2CC(c3ccc(OC)cc3)=NO2)cc1 (stereo not given)	-5%	-2	-5	1%	nt	-11%
COc1cccc(C(=O)Nc2nnc(SCC(=O)NC3CC3)s2)c1	-1%	-3	-7	-21%	-6%	76%
Cc1ccc(Cl)cc1NC(=S)Nn1cnnc1	?	-3	-17	43%	2.6µM*	0%
NS(=O)(=O)c1ccc(NC(=O)COC(=O)Cn2cnc3ccccc3c2=O)cc1	2%	nt	nt	-6%	nt	nt
CCOC(=O)c1ccc2c(c1)n(Cc1ccccc1)c(C)[n+]2CC	1%	-4	-9	12%	16%	?
Cc1ccc(NC(=O)CN2C(=O)NC(Cc3ccccc3)C2=O)c(Br)c1 (stereo not given)	-3%	-5	-23	-6%	-5%	-10%
Cc1cccc(NC(=O)Nc2ccccc2[N+](=O)[O-])n1	-2%	24*	14	-5%	-7%	50%
C[C@H]1C=C(C(=O)O)O[C@@H](OCc2ccc(CO)cc2)C1	nt	nt	nt	5%	nt	nt
ClCc1nnc(-c2ccccc2)o1	-2%	11	17	9%	16%	2.9µM*
COc1ccc(Cc2nnc(SCc3c(C)noc3C)n2C2CCCCC2)cc1OC	6%	13	51*	14%	?	9.3µM*
O=[N+]([O-])c1ccc(-c2nc3ccc([N+](=O)[O-])cc3[nH]2)cc1	-13%	40*	96	-12%	?	?
COC1CCCN(C(=O)c2cccc(OC3CCN(S(C)(=O)=O)CC3)c2)C1 (stereo not given)	6%	1	-3	5%	?	32%
